Compounds without any hit were thinned out: in the full panel of roughly 79,000, 15% have a hit. A number with no mark means an inactive call. The source made the active and inactive calls. Rule as the data show it: active = growth inhibition above about 70%; inactive = the rest.
Test: NCI Yeast Anticancer Drug Screen. Data for the cln2 rad14 strain (AID 165);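 also: 0% = growth equal to vehicle treated cultures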
Conditions: S. cerevisiae cln2 rad14 strain, hits give high values
Method: Growth inhibition of yeast strains with defined genetic alterations is measured as a screen for potential anti-cancer activity. Selected strains with alterations in DNA damage repair or cell cycle control were exposed to compounds and growth inhibition was measured relative to vehicle treated controls. The strain used in this assay is cln2 rad14

[1] = at 5.0 µM (retest, dose inferred, filed as 0.5)
[2] = at 50.0 µM (retest, dose inferred, filed as 5.0)

SMILES: CC12CC(Br)(Br)C(=O)C3C1CCCC32
- growth inhibition [1]: 49%
- growth inhibition [2]: 35%
- growth inhibition (at 50.0 µM): 75.7% (active)

SMILES: Cn1cc(/C=C/[N+](=O)[O-])c2ccc(OCc3ccccc3)cc21
- growth inhibition [1]: 10%
- growth inhibition [2]: 54%
- growth inhibition (at 50.0 µM): 17.5%

SMILES: CC(=O)Nc1ccc2c(c1)[nH]c(=O)c1cc(Cl)ccc12
- growth inhibition [1]: -20%
- growth inhibition [2]: 76% (active)
- growth inhibition (at 50.0 µM): 0.95%

SMILES: CCCCCCCCCCCCCCCCCC(=O)OCC(O)COC(=O)CCCCCCCCCCCCCCCCC
- growth inhibition [1]: 0%
- growth inhibition [2]: -13%
- growth inhibition (at 50.0 µM): 38.4%

SMILES: C[n+]1c(/C=C/c2ccc([N+](=O)[O-])cc2)ccc2ccccc21
- growth inhibition [1]: 12%
- growth inhibition [2]: 77% (active)
- growth inhibition (at 50.0 µM): 82.7% (active)

SMILES: COC1(OC)OC2=C(OC1(OC)OC)c1ccccc1C2=O
- growth inhibition [1]: 5%
- growth inhibition [2]: 3%
- growth inhibition (at 50.0 µM): -15.2%

SMILES: O=[N+]([O-])c1ccc(-n2ncc3cccnc32)c([N+](=O)[O-])c1
- growth inhibition [1]: -1%
- growth inhibition [2]: 98% (active)
- growth inhibition (at 50.0 µM): 46.9%

SMILES: C/C(=N\NC(=S)NCc1ccccc1)c1nccnc1C
- growth inhibition [1]: 35%
- growth inhibition [2]: 98% (active)
- growth inhibition (at 50.0 µM): 85.9% (active)

SMILES: O=C(NCCN1CCN2Cc3[nH]c4ccccc4c3CC2C1)c1ccc(Cl)cc1 (configuration not stated)
- growth inhibition [1]: 27%
- growth inhibition [2]: 72% (active)
- growth inhibition (at 50.0 µM): 55.6%

SMILES: CCCCCCCCCCCCCCCCCO
- growth inhibition [1]: -1%
- growth inhibition [2]: -5%
- growth inhibition (at 50.0 µM): -15.6%

SMILES: N#CC1Oc2ccccc2N1C(=O)c1ccccc1 (configuration not stated)
- growth inhibition [1]: -6%
- growth inhibition [2]: 0%
- growth inhibition (at 50.0 µM): -0.55%

SMILES: CC(=O)OCC(=O)[C@@]1(O)CC[C@H]2[C@@H]3CCC4=CC(=O)C=C[C@]4(C)[C@@]3(F)[C@@H](O)C[C@@]21C
- growth inhibition [1]: -6%
- growth inhibition [2]: 5%
- growth inhibition (at 50.0 µM): 66.2%

SMILES: O=C(Nc1ccc(S(=O)(=O)NC2CCCCC2)cc1)OC1CCCCC1
- growth inhibition [1]: -10%
- growth inhibition [2]: 93% (active)
- growth inhibition (at 50.0 µM): 93.7% (active)

SMILES: CCCCNCCCCCCCCCCCl
- growth inhibition [1]: 60%
- growth inhibition [2]: 98% (active)
- growth inhibition (at 50.0 µM): 64.8%

— PubChem BioAssay (NCI)
